# Screening data deposited in PubChem by several laboratories.
# TROY NFkB inh = TROY signaling inhibition; Q293 LMP1-TROYcd NF-kB luciferase reporter, 4 h; inhibition, % at 10 µM; hit rate 0.98% among 360,000; AID 1347056;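 active means compounds whose plate-normalised and pattern-corrected inhibition of the luciferase reporter signal at the single screening dose is 50% or more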
# aSyn UTR inh = MLPCN primary screen, SNCA 5' untranslated region; alpha-synuclein 5'UTR reporter, inhibitor activity; inhibition, % (tested at 7.5 µM); hit rate 0.82% among 300,000; AID 1813; in the data active means inhibition above about 60%;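 further: H4 neuroglioblastoma cells stably carrying SNCA 5'UTR luciferase fusion; 0% = DMSO wells and 100% = positive control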
# TWEAK-Fn14 inh = inhibitors of TWEAK-Fn14 interaction signaling; TWEAK-stimulated Fn14 reporter cells, luciferase luminescence, 8 h; inhibition, % at 10 µM; hit rate 2% among 360,000; in the data active means inhibition above about 50%
# C8 TRAIL sens = sensitizes caspase-8 expressing cells to TRAIL | inhibition (viability loss, TRAIL sensitization), % at 10 µM | hit rate 1% among 360,000 | NB7+C8 cells + TRAIL, ATPlite viability luminescence;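 active means compounds causing at least 50% loss of cell viability in the single-dose screen, relative to plate controls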
# HIF-2a inh = blocks HIF-2a reporter activity. inhibition, % at 18.8 µM. 786-0 RCC cells HIF-2a reporter, luciferase luminescence, overnight. hit rate 0.72% among 360,000;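 active means inhibition of the luminescence signal of 40% or more relative to plate controls, in a single-dose primary screen at 18.75 µM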
# HSP90 inh = blocks HSP90-mediated luciferase refolding in reticulocyte lysate. Rabbit reticulocyte lysate, luciferase refolding luminescence, 3 h. inhibition, % at 5.6 µM. hit rate 0.91% among 290,000. AID 1789;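 active means inhibition above the screen-wide mean plus 3 SD, computed separately per campaign, cut at about 16% in these data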;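 further: 0% = DMSO wells and 100% = 60 µM geldanamycin wells; inhibitors lower the luminescence because luciferase stays unfolded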
# Mdm2-MdmX confirm = confirmation of inhibitors of human Mdm2/MdmX interaction, set 2; shares compounds with HIF-2a inh; SaOS-2 split-luciferase Mdm2/MdmX complementation, luminescence; inhibition, % at 8 µM; hit rate 99% among 740;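 active means mean inhibition of the luminescence signal across two replicates at or above 26 percent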
# Target sequence (O15151 whole entry, looked up): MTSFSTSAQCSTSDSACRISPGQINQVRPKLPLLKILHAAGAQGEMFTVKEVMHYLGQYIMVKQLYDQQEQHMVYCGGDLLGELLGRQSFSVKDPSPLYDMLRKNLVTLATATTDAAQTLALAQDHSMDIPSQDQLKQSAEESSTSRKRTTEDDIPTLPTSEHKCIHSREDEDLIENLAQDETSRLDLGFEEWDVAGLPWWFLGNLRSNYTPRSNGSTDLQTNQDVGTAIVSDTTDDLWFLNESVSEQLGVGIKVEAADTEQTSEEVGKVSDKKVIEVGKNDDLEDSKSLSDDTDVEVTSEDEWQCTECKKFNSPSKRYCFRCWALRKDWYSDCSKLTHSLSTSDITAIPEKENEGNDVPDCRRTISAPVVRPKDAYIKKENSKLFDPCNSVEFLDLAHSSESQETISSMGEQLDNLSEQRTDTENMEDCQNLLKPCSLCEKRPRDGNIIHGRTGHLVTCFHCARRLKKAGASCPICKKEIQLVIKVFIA
# Target sequence (Q00987 whole entry, looked up): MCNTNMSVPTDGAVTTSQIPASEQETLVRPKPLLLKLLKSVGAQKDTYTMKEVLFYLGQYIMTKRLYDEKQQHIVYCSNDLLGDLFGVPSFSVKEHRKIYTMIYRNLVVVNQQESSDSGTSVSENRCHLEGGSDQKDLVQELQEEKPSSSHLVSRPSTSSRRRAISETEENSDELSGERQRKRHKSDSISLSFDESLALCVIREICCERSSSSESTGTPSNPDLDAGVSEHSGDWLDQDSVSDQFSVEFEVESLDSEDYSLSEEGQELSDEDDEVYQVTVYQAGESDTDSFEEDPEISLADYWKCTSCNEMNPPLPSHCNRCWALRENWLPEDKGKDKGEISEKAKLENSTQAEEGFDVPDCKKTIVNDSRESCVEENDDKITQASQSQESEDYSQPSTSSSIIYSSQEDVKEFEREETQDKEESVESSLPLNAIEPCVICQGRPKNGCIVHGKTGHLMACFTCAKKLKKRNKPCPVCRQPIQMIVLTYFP
# HIF-2a inh conf = HIF-2a inhibition, single concentration confirmation; inhibition, % at 18.8 µM; hit rate 56% among 1,800; shares compounds with HIF-2a inh; 786-0 RCC cells, HIF-2a luciferase reporter luminescence, overnight;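 active means mean inhibition across four replicates of at least 40 percent at the single tested concentration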
# HIF-1a cs = inhibits HIF-1a reporter, a counter-screen for HIF-2a inhibitors; shares compounds with HIF-2a inh; MiaPaCa-2 HIF-1a luciferase reporter, desferoxamine, overnight; inhibition, % at 18.8 µM; hit rate 72% among 1,800; AID 651589;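 active means mean inhibition of the reporter signal across four replicates at the single tested dose of 50% or more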
# Active calls of the source: *; ? = inconclusive; . = not tested or not shown; ! = repeats disagree. In the library only some 3.9% were active in any assay of this set; here they are far more common.
SMILES,TROY NFkB inh,aSyn UTR inh,TWEAK-Fn14 inh,C8 TRAIL sens,HIF-2a inh,HSP90 inh,HIF-2a inh conf,HIF-1a cs,others
O=C(N/N=C/c1ccc(OCC(=O)N2CCOCC2)cc1)c1ccccc1Cl,-22,-3,-6,-10,2,4,.,.,
COc1ccc(OC)c(CC(NC(C)=O)C(=O)NC2CCN(S(=O)(=O)c3ccc(NC(C)=O)cc3)CC2)c1 (stereo not drawn),10,6,35,8,13,-2,.,.,
N#Cc1cccc2c1-c1ccccc1/C2=N/NC(N)=S,1,33,-64,-5,48*,6,-9,32,
CC(C)Sc1nc(SCC(=O)O)c2c3c(sc2n1)COC(C)(C)C3,-44,-18,-15,5,-64,8,.,.,
CC(=NNC(=S)N1CC2CCC(CC2)C1)c1ccncn1,-11,.,-34,19,-137,.,.,.,
COc1cc2nc(CN3CCN(S(=O)(=O)c4ccccc4[N+](=O)[O-])CC3)[nH]c(=O)c2cc1OC,-9,.,-17,-6,32,.,.,.,
Cc1nn(C)cc1S(=O)(=O)Nc1ccc2c(c1)OCCO2,82*,-38,77*,2,41*,4,45*,56*,
CC[C@]1(c2ccccc2C)ON(c2ccccc2C(F)(F)F)C1=O,-3,.,-2,2,12,.,.,.,
Cc1cc(C)cc(NS(=O)(=O)c2ccc3c(c2)c(=O)n(C)c(=O)n3C)c1,14,?,26,80*,50*,3,41*,101*,
O=C(/C=C/c1ccc(Br)cc1)c1ccc(NC2=NCCCS2)cc1,-14,-99,59*,25,67*,10,-27,107*,
CCCCOc1ccc(C(=O)C(CN2CCOCC2)c2ccccc2)cc1 (stereo not drawn),3,-134,31,-2,87*,0,25,105*,
O=C1c2ccccc2C(=O)c2c1oc(C(F)(F)F)c2C(=O)c1ccccc1,55*,101*,74*,96*,23,-1,.,.,Mdm2-MdmX confirm=94*
CC1C/C(=C/c2ccccn2)C(=O)/C(=C/c2ccccn2)C1 (stereo not drawn),3,89*,64*,-61,94*,1,.,.,Mdm2-MdmX confirm=103*
CCN1CCN(S(=O)(=O)c2ccc(Cl)c(C(=O)Oc3ccc(CC(=O)OC)cc3)c2)CC1,9,.,1,5,11,.,.,.,
CCOC(=O)[C@]12CCCC=C1N(Cc1ccc3c(c1)OCO3)C(=O)[C@H](CC(=O)N1CCN(C(=O)C3CC3)CC1)C2,-6,.,-3,-1,12,.,.,.,
COc1ccc(-n2nc3ccc(N)cc3n2)cc1,-47,.,2,17,46*,.,70*,0,
CC(C)C[C@@H]1COc2cc(N3CCSCC3)ccc2S(=O)(=O)N1,-6,.,3,9,-4,.,.,.,
COc1ccc(-c2cc(C(=O)Nc3c(C)n(C)n(-c4ccccc4)c3=O)c3ccccc3n2)cc1,-2,7,8,2,-9,-4,.,.,
COc1ccc(CNC(=O)CCc2c(C)nc3cc(-c4ccccc4OC)nn3c2C)cc1,3,40,-1,-4,49*,1,58*,31,
O=C(c1cc(-c2ccc(F)cc2)nc2ccccc12)N1CCN(C2CCS(=O)(=O)C2)CC1 (stereo not drawn),-16,.,-8,3,-63,.,.,.,
COC(=O)c1cn[nH]c1NC(=S)Nc1ccccc1C,-30,-49,-12,-7,-198,-1,.,.,
CCOC(=O)c1c(C)nn(-c2ccc(NC(=O)/C=C/C(=O)O)cc2)c1C,45,92*,61*,3,74*,-3,48*,30,
C[C@@H]1[C@@H](Sc2ccccc2)CC(=O)O[C@@H]1c1ccc(-c2ccccc2)cc1,-27,-182,36,21,98*,.,6,101*,Mdm2-MdmX confirm=103*
COc1ccc(C(=O)OCCCc2cc3ccccc3c(=O)o2)cc1,-21,.,-19,-10,-2,.,.,.,
O=C(/C=C/[C@H]1O[C@@H](n2cnc3c(NC(=O)c4ccccc4)ncnc32)[C@H](O)[C@@H]1O)NCc1ccc2c(c1)OCO2,3,.,1,-5,9,.,.,.,
SMILES,TROY NFkB inh,aSyn UTR inh,TWEAK-Fn14 inh,C8 TRAIL sens,HIF-2a inh,HSP90 inh,HIF-2a inh conf,HIF-1a cs,others
COC(=O)c1ccc(/C=N/Nc2nc(C)c(C)s2)cc1,-31,-188,-51,8,-277,6,.,.,
CCOC(=O)c1ccc(NC(=O)c2nc[nH]c2C(=O)NC)cc1,-6,-29,-18,13,-48,.,.,.,
CCOC(=O)c1c(C)nn(-c2ccc(NC(=O)c3c(C)noc3C)cc2)c1C,13,51,20,27,66*,1,80*,40,
Cc1ccc(NC(=O)CCC(=O)NN=Cc2ccc(C)o2)c(C)c1,2,.,2,-7,-8,.,.,.,
Cn1c(CC(=O)NNC(=O)c2cccnc2)nc2ccccc21,-3,.,10,-9,15,.,.,.,
N#C/C(=C\c1ccc([N+](=O)[O-])o1)c1nc2ccccc2[nH]1,.,-2,.,.,.,3,.,.,Mdm2-MdmX confirm=103*
O=S(=O)(c1ccccc1)c1ncc(C(F)(F)F)cc1Cl,46,-12,33,3,96*,2,4,14,
Cc1cc(O)c(C(C)C)cc1C1(c2cc(C(C)C)c(O)cc2C)OC(=O)c2ccccc21,85*,21,97*,16,50*,8,63*,107*,
CCC(=O)Nc1cccc(C(=O)/C=C/c2cc(Br)ccc2OC)c1,6,-125,94*,-30,84*,0,84*,106*,Mdm2-MdmX confirm=103*
NS(=O)(=O)c1ccc(Sc2nc3ccccc3s2)c([N+](=O)[O-])c1,17,67*,84*,1,16,-3,.,.,Mdm2-MdmX confirm=97*
O=C1Nc2cccc3c2N(CCC3)C2=C1CCC2,8,.,4,-4,-5,.,.,.,
CC[N+]1(C)CCC(O)(/C=C/c2ccccc2)C(C(=O)/C=C/c2ccccc2)C1 (stereo not drawn),12,.,65*,18,90*,.,46*,103*,
C=CC[C@H](CC(=O)N(CCO)Cc1ccccc1)C(=O)N[C@H](C)COC(=O)[C@@H](CC=C)CC(=O)OC(C)(C)C,5,.,11,4,1,.,.,.,
COc1cc2c3nnc(-c4ccc(F)cc4)c-3cn(Cc3cccc(F)c3)c2cc1OC,-7,8,-19,-9,27,-1,.,.,Mdm2-MdmX confirm=103*
C=C(C(=O)c1ccccc1)C(C(=C)C(=O)c1ccccc1)c1ccc(OC)cc1,6,13,93*,-19,61*,2,59*,103*,Mdm2-MdmX confirm=103*
